This is an account of results in ChEMBL document CHEMBL4513216, “Probing the Open Global Health Chemical Diversity Library for Multistage-Active Starting Points for Next-Generation Antimalarials” (ACS Infect Dis, 2020).

Out of some 68,000 compounds screened, about 2,700 (4%) showed an effect of 50% or more. What follows is part of a selection rich in strong results, with near analogues and random picks from the rest.

This assay has as its system Plasmodium berghei. Description: Screen against P. berghei liver stage (PbLuc), transformed with Luciferase, at 2uM. It is filed as functional, HepG2. To be noted: tested at 2 uM.
`Cc1nccc(C2CN(C(=O)c3cncnc3)C2)n1`: the INHIBITION is reported as 38.22%.

As to `COc1cc(N2C[C@@H]3COC[C@]3(COCc3cccc(C)n3)C2)ncn1`, the INHIBITION amounted to 0.14%.

Take `CCCc1nn(C2CCCN(C(C)C)C2=O)c(=O)o1` (stereo not drawn): the INHIBITION is 58.69%.

Regarding `CS(=O)(=O)c1cn[nH]c1C1CCCN1C(=O)c1cccnc1` (stereo not drawn), the INHIBITION is recorded as 10.3%.

As to `Cc1ccc(CN[C@@H]2COC[C@H]2Cc2cc(C)no2)cc1`, the INHIBITION is 20.08%.

Take `COC(=O)CCCn1ccnc1-c1ccccc1`: the INHIBITION is recorded as 1.42%.

`CNC(=O)CS(=O)(=O)NC1CCC(C)CC1` (stereo not drawn): the INHIBITION is on record as 7.46%.

In the case of `COc1cc(CNC(=O)Nc2nnc(C(C)C)s2)ccc1O`, the INHIBITION was -33.43%.

On to `Cc1ccsc1C(=O)N1CC(C(=O)NCC2CC2)C2(CCOCC2)C1` (stereo not drawn), for which the INHIBITION was 2.41%.

For the compound `O=C(Nc1cccnc1)[C@H]1C[C@H]2CN(Cc3ccc(F)cc3)C[C@@H]1O2`, the INHIBITION was determined as 6.35%.

Consider `CC(NC(=O)Cn1cccn1)c1ccc2c(c1)OCCCO2` (stereo not drawn), for which the INHIBITION was determined as 51.21%.

For `CCCN(Cc1ccc(C#N)cc1)Cc1nnsc1Cl`, the INHIBITION worked out at 20.14%.

For `CCN(C(=O)CCn1cccn1)C1CC1`, the INHIBITION is 72.05%.

As to `CCS(=O)(=O)NCC(Cc1cccc(F)c1)N1CCNC1=O` (stereo not drawn), the INHIBITION is recorded as -35.92%.

For `CSc1ccc(CN2C[C@@H]3CC[C@@](O)(c4ccc(C)cn4)[C@@H]3C2)cc1`, the INHIBITION turned out to be 61.3%.

Regarding `Cn1cc(N2CCN(c3ccc(C#N)c(Cl)c3)CC2=O)cn1`, the INHIBITION is 52.3%.

For `Cc1cccc(-c2ccc3nc(C4CCN(CC5CC5)CC4)nn3c2)c1`, the INHIBITION is recorded as -48.77%.

As for `Cc1ccc(NC2CCN(C(=O)CCc3nccs3)CC2)nn1`, the INHIBITION is reported as 3.06%.

As to `CCN(CC)CCn1ccnc1-c1cccc(C#N)c1`, the INHIBITION amounted to 15.2%.

As to `CCc1nc(C2CCCN2CCCS(N)(=O)=O)no1` (stereo not drawn), the INHIBITION amounted to 22.29%.

For `O=C(NCc1cncc2c1CCN(CC1CCOC1)C2)c1ccno1` (stereo not drawn), the INHIBITION is recorded as 69.13%.

On to `CS(=O)(=O)Cc1ccc(NC(=O)c2cccnc2)cc1F`, for which the INHIBITION is -35.1%.

Consider `CS(=O)(=O)c1ccc(Cl)c(NC(=O)NCCC2=CCCCC2)c1`, for which the INHIBITION came out at 36.66%.

Take `COc1cc(Cl)ccc1CNC(=O)N(C)C(C)CS(C)(=O)=O` (stereo not drawn): the INHIBITION stood at -22.82%.

Take `N#CCc1cccc(C(=O)N2CCN(CC(O)c3ccccc3)CC2)c1` (stereo not drawn): the INHIBITION amounted to 29.42%.

As for `COc1ccc2cc(C(=O)N3CCCC(n4ccnc4C)C3)[nH]c2c1` (stereo not drawn), the INHIBITION turned out to be -47.33%.

Consider `O=C(c1ccc2nncn2c1)N1CCCCC1Cn1cccn1` (stereo not drawn), for which the INHIBITION is recorded as 39.47%.

For the compound `CCc1nc(C2CCCN2C(=O)CCc2nc(C3CC3)no2)no1` (stereo not drawn), the INHIBITION turned out to be -25.46%.
